Results published in PubChem BioAssay (NCI).
Values joined by “and” are separate entries in the source; they are usually repeats but may differ in a detail not shown here. Equal values may be shown once. This is part of a sample that, as a whole, favours compounds with a hit. Of some 83,000 tested, about 20% had one in any assay.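 Single-concentration screen, 48 h exposure, 96-well plates. Endpoint: percent growth. Below 10 = active.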 Active and inactive are the calls of the source.

The molecules below were run on MDA-MB-468 breast (assay: NCI-60 one-dose screen, 48 h (100 = growth as untreated, 0 = no growth, -100 = all killed)). Conditions: 10 µM unless noted.

Structure (SMILES)	growth
CC(C)CCCCCOC(=O)c1ccccc1SSc1ccccc1C(=O)OCCCCCC(C)C	109% (inactive)
Cc1cccc(NC(=O)N/C(N)=N/c2nc3ccccc3s2)c1	17.8% (inactive)
COc1ccc(CCc2nc3cc(-c4c(C)noc4C)ccc3n2CCN2CCOCC2)cc1	9.69% (active)
Cc1ccc(S(=O)(=O)N2CCCC2CO)cc1 (configuration not stated)	86.3% (inactive)
Oc1cccc(Nc2nc(-c3ccccn3)cs2)c1	110% (inactive)
Cn1cc(C(=O)c2nc(-c3c[nH]c4ccccc34)no2)c2ccccc21	-4.38% (active)
CN1CCN(Cc2ccc(NC(=O)c3[nH]ncc3Nc3ncnc4c3CCC4)cc2)CC1	9.05% (active)
CC(=O)OCCCCCCn1c2ccccc2c2c3c(c4c5ccccc5n(C)c4c21)C(=O)N(O)C3=O	90.4% (inactive)
CCNCC(=O)Nc1ccc(C(=O)OCC)cc1	111% (inactive)
C=CC(=O)Nc1cccc(Nc2nc(SC)nc(-c3cccc([N+](=O)[O-])c3)c2C#N)c1	55.9% (inactive)
CCCCCN1C(=O)CCC1=O	108% (inactive)
CC1=C(C(=O)OCC2CCN(C(=O)OC(C)(C)C)CC2)[C@H](c2cccc(Br)c2)C2=C(CC(C)(C)CC2=O)N1	29.7% (inactive)
Cn1cc(-c2csc(-c3c[nH]c4ccc(F)cc34)n2)c2ccnc(Cl)c21	15% (inactive)
Cc1cccc2c1S/C(=C/c1ccc([N+](=O)[O-])cc1)C2=O	112% (inactive)
COc1cc(/C=C/c2cc(/C=C/c3ccc(O)c(OC)c3)n(C(=O)Cc3ccccc3)n2)ccc1O	-4.29% (active)
CCCCCCN(CCCCCC)CCC(O)c1ccc2ccccc2c1 (configuration not stated)	18.6% (inactive)
COc1cc2oc(-c3cccc(NC(=O)c4cc(NC(=O)[C@H](C)NC(=O)OC(C)(C)C)ccc4C)c3)cc(=O)c2c(OC)c1OC	84.3% (inactive)
CN(C)Cc1cc(C(C)(C)C)cc(Br)c1O	90.2% (inactive)
O=C(OCc1ccccc1)c1ccccc1	95% (inactive) and 74.9% (inactive)
O=C(O)c1cccc(CN2CCN(c3cc4c(cc3F)c(=O)c(C(=O)O)cn4C3CC3)CC2)c1O	101% (inactive)
C=C1C(=O)O[C@H]2[C@H]1CC/C(COC(=O)CCCCCCCC(=O)OC/C1=C/CC[C@@]3(C)O[C@H]3[C@H]3OC(=O)C(=C)[C@@H]3CC1)=C\CC[C@@]1(C)O[C@@H]21	-21.6% (active)
O=C(N/N=C/c1ccccc1O)C(=O)Nc1ccc(F)cc1	33% (inactive)
Nc1ccc2c(c1)C1(CCC2)NC(=O)NC1=O (configuration not stated)	97.4% (inactive)
COc1cc(C2NC(c3ccc(Cl)cc3)C(C)C(=NC(=O)c3cnccn3)C2C)cc(OC)c1OC (configuration not stated)	91.6% (inactive)
O=C1c2cc(Cl)ccc2Oc2cc([N+](=O)[O-])ccc2N1c1ccc(F)cc1F	91.6% (inactive)
COc1ccc(-c2cncn2-c2ccc(-c3nc4cc(OC)c(OC)c(OC)c4s3)cc2)cc1N	78.4% (inactive)
CCOC(=O)/C=C1\S/C(=N\Nc2ccc([N+](=O)[O-])cc2[N+](=O)[O-])N(Cc2ccccc2)C1=O	84.2% (inactive)
